Measurements reported in PubChem BioAssay (NCI).
The panel holds about 83,000 compounds, 20% with a hit somewhere; the sample as a whole holds those more often.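 96-well plates, one dose, 48 hours. Percent growth reported; active if below 10.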 A number with no mark means an inactive call. Activity calls are given as the source filed them.

The compounds below were run on SR leukemia (assay: NCI-60 one-dose screen, 48 h (100 = growth as untreated, 0 = no growth, -100 = all killed)). Conditions: 10 µM unless noted.
Method: Growth inhibition of the SR human tumor cell line is measured as a screen for anti-cancer activity. Cells are grown in 96 well plates and exposed to the test compound for 48 hours. Compounds are tested at a single concentration, which is 10^-5 M for most compounds. The reported endpoint is percent growth (GI% or GIPRCNT), where numbers from 0 - 100% represent growth inhibition, and numbers from -100% - 0 represent cell death. For example, a value of 40 represents 60% growth inhibition. A value of 0 means no net growth occurred over the course of the experiment. A value of -40 indicates 40% of cells at the beginning of the experiment died by the end of the experiment. A value of -100 means all cells are dead at the end of the experiment.
NCI-60 Human Tumor Cell Lines Screen was performed using the standard one-dose NCI protocol, which is described in more detail at https://dtp.cancer.gov/discovery_development/nci-60/default.htm.
Compounds with GIPRCNT values below 10 were considered active. Activity score was based on GIPRCNT using the following formula: […]
Score is 0 for GIPRCNT values of 100 or above, 50 for GIPRCNT values of 0, and 100 for GIPRCNT values of -100.

SMILES	growth
CCCCN(CCCC)C(=N)c1ccnc2ccccc12	92.7%
COC(=O)[C@]12CC[C@@H](C)[C@H](C)[C@@H]1C1=CC[C@@H]3[C@@]4(C)C(C=O)=C[C@@](C)(COC(=O)c5ccco5)[C@@H]4[C@H](O)C[C@@]3(C)[C@]1(C)CC2	0.404% (active)
COc1ccc(C2NN=C3c4ccccc4CCC32)cc1 (stereo not given)	3.17% (active)
CCCOC(=O)n1cccc1	114%
O=[N+]([O-])c1ccc(Sc2ncccn2)c([N+](=O)[O-])c1	-20.3% (active)
N#C/C(=C1C=C/C(=N/O)C(Cl)=C/1)c1ccc(Cl)cc1	78.5%
CCN(CC)c1ccc2[nH]c3c(C(N)=O)cc(=O)c(=O)c=3oc2c1	5.09% (active)
COc1ccc(Nc2nc(N)nc3c2CCN(Cc2ccc(OC)cc2OC)C3=O)cc1	60.2%
CCNc1nc(S(=O)(=O)CC)nc2ccccc12	84.5%
COc1ccc(CNCCCN2C(=O)c3ccc4c5c(ccc(c35)C2=O)C(=O)N(CCCNCCCCNCCCN)C4=O)c(OC)c1OC	6.04% (active)
O=C(NCc1cn(Cc2cccc(Oc3ccccc3)c2)nn1)c1cccnc1Nc1ccc(F)cc1	28.3%
CCOC(=O)CC(=O)OC	76.7%
COc1ccc(-c2nc(/C=C3/C(=O)Nc4ccc(F)cc43)c3ccccn23)cc1	79.1%
COc1cc(-c2nn(C(=O)NS(=O)(=O)c3ccccc3)cc2-c2ccncc2)ccc1Cl	89.1%
O=C(NNC(=O)N1c2ccccc2C=Cc2ccccc21)c1ccc2ccccc2c1	87.2%
CC(=O)OC[C@]12CC[C@H]3[C@@H](C[C@H]4O[C@]45CC=CC(=O)[C@]35C)[C@]1(O)CC[C@@]2(O)[C@@](C)(O)C1CC(C)=C(C)C(=O)O1 (stereo not given in full)	10.4%
CCOc1cc2c(Cl)ncnc2c(OCC)c1OCC	4.52% (active)
O=C1C2(c3ccccc3)C(c3ccccc3)=C(c3ccccc3)C1(c1ccccc1)C1CC=CC12 (stereo not given)	101%
O=C1NN(C(=O)c2ccc(Cl)cc2)C(c2ccccc2)=N/C1=C\c1cn(-c2ccccc2)nc1-c1ccccc1	90%
Nc1nc(Nc2cc(Cl)cc(Cl)c2)nn1S(=O)(=O)c1ccc2ccccc2c1	46.3%

SMILES	growth
C=C1C(=O)O[C@@H]2[C@@H]3O[C@@](C)(CC/C=C(\C)CCC[C@@H]2C)[C@H](O)C[C@@H]13	13.7%
CC(C)C1=CC2=C(C=O)C[C@@H]3[C@](C)(CCC[C@@]3(C)C(=O)OCC#CCN3CCCC3)[C@H]2CC1	26.4%
COC(=O)c1cc(=O)nc(N/N=C/c2ccco2)s1	87%
C/C=C/C1=CN2C(=O)c3cc(OC4OC(C)C(NC)C(C)(O)C4O)c(C)cc3N=C[C@@H]2C1 (stereo not given in full)	-11.8% (active)
CN(C)CCCN(c1nc(C(Cl)(Cl)Cl)ns1)c1nc(C(Cl)(Cl)Cl)ns1	17.1%
O=C(NNC(=S)Nc1ccccc1)c1cc2ccc1CCc1ccc(cc1)CC2	78.4%
CCCCCCCCCCCCCCCCNC(=O)OC(C)C	1.69% (active)
COC(OC)c1ccccc1	93.9%
O=C1C(Cl)=C(Nc2ccccn2)C(=O)c2ccccc21	81.4%
Nc1cccc(-c2nc3sccn3c2-c2ccnc(NCCNS(=O)(=O)c3ccc(C(F)(F)F)cc3)n2)c1	35.4%
CC(C)(C)NCCC(O)c1cc2c(Cl)cc(Cl)cc2c2cc(C(F)(F)F)ccc12 (stereo not given)	-77.5% (active)
COc1cccc(/C=C/C(=O)Nc2cc(OC)c3c(c2)OCO3)c1	81.5%
N=C(N)c1ccc(-c2ccc(-c3ccc4ccccc4c3)s2)cc1	6.46% (active)
C=C[C@@H]1C[C@@H]2Cc3cc(F)ccc3N1O2	32%
Cn1ncc2c(Sc3ccc(Cl)cc3)ncnc21	53.6%
CCCCCCCCC(C)OC(=O)c1nn(C(C)=O)c2ccccc12 (stereo not given)	126%
CCN(CC)CCOc1ccc(/C(=C(/C)c2ccccc2)c2ccc(OC(C)=O)cc2)cc1	112%
O=c1cc(Cc2ccc([N+](=O)[O-])cc2)[nH]c(=O)[nH]1	91.9%
C=CCSc1n[nH]c(-c2cccs2)n1	91%
COc1cc(/C=C/C(=O)N2CCN(C(=O)/C=C/c3cc(OC)c(OC)c(OC)c3)CC2)cc(OC)c1OC	75.2%
